# A selection: hits, their analogues and other compounds. The true share with any hit is near 2.4%.
# Hsp90 Hop PPI: changes Hsp90-Hop TPR2A binding signal, up or down. AlphaScreen TPR2A-His6 binding biotin-Hsp90 C-terminal peptide. Potency, µM (doses to about 57 µM), for the others: top-dose activity change, negative = inhibition. 71,000 tested, 0.44% active. AID 595; active = well fitted curve in either direction with a large enough effect; inconclusive = small, poorly fitted or top-dose-only effect, or another doubt; note: % is set by controls: 0 for no effect and ±100 for the full control effect
# 15-hLO-2 inh: inhibitors of human 15-lipoxygenase 2 (ALOX15B); O15296; purified 15hLO-2, xylenol orange hydroperoxide absorbance; 110,000 tested, 0.56% active; AID 881; Potency, µM (doses to about 57.1 µM), for inactives: at the highest dose activity change, negative = inhibition, most hits filed as inhibitors; note: % is set by controls: 0 for no effect and ±100 for the full control effect; nearly all actives have a fitted effect of over 60% in size
#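 Enzyme 50 nM, AA 45 uM, 25 mM Hepes pH 7.5 + 0.01% Triton X-100; cpd preinc 15 min RT, rxn 90 min RT; stop/detect with 200 uM XO + 300 uM Fe(II) in 50 mM H2SO4, 30 min; A573/A405.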
# Tau fil binding: binders of human tau filaments | recombinant tau filaments, thioflavin S fluorescence, 15 h; filaments grown with octadecylsulfate alongside compound | Potency, µM (titrated, usually from 57.1 µM), for inactives: at the highest dose activity change, negative = inhibition | 71,000 tested, 2% active | AID 596;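 note: % is set by controls: 0 for no effect and ±100 for the full control effect; actives lower thioflavin S fluorescence by blocking filaments or displacing dye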
#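 His-tagged recombinant human tau (exons 2, 3 and 10 included), 1 uM, was induced to fibrillize by 30 uM sodium octadecylsulfate with compound present. After 15 h at 37 C, thioflavine S fluorescence (ex 450, em 510 nm) was read.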
# Casp7 inh: allosteric or competitive inhibitors of human caspase-7. P55210. recombinant caspase-7, Ac-DEVD-AFC fluorescence rate. Potency, µM (doses to about 57.5 µM), for the others: at the top dose activity change, negative = inhibition, usual class: inhibitors. 75,000 tested, 0.02% active; active = well fitted inhibition curve with a large enough effect in the main read-out, with a control signal flat, not every such curve was filed as active; inconclusive = small, poorly fitted or top-dose-only effect, or a change in a side signal; note: % of control where 0% means no effect
# 15-hLO inh: 15-hLO (ALOX15) enzyme inhibition. purified 15hLO-1, xylenol orange hydroperoxide absorbance. Potency, µM (top dose mostly 57.1 µM), without a hit: at the top dose activity change, negative = inhibition, usual class: inhibitors. 74,000 tested, 1.4% active; note: % is set by controls: 0 for no effect and ±100 for the full control effect; nearly all actives have a fitted effect of over 55% in size
#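 40 nM 15hLO-1 + cpd, 15 min RT; start w/ 50 uM AA (final), 6 min RT; stop/detect w/ 200 uM XO + 300 uM Fe(II) in 50 mM H2SO4, 30 min; A573/A405. Buffer 25 mM Hepes pH 7.5, 0.01% Triton X-100. No-enzyme wells as negative control.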
# Casp1 inh: allosteric or competitive inhibitors of human caspase-1 | Potency, µM (series often up to 57.5 µM), for inactives: at the top dose activity change, negative = inhibition, usual class: inhibitors | 75,000 tested, 0.03% active | P29466 | Caspase-1 enzyme, Ac-WEHD-AFC fluorogenic rate;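 note: plate controls were vehicle for no effect and no substrate for full effect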
# Active calls of the source: *; ? = inconclusive; nt = not tested or not shown; [ ] = remark or other dose. Unless noted, calls come from the whole dose curve; as a rule, active = well fitted curve in the direction sought with a large enough effect; inconclusive = small, poorly fitted or top-dose-only effect, or another doubt; inactive = no such curve, though single readings can be large; an effect the other way counts as inactive or inconclusive. Potency is the fitted concentration of half-maximal effect.
SMILES,Hsp90 Hop PPI,15-hLO-2 inh,Tau fil binding,Casp7 inh,15-hLO inh,Casp1 inh
Cn1c(NCc2cccc(Br)c2)nc2ccccc21,-9%,42%,7%,-4%,10µM*,-1%
CC(=O)c1ccc(-c2nc3c4ccccc4ccn3c2C(C)=O)o1,nt,-29%,nt,-2%,-5%,-1%
O=C1C=C[C@@H](O)[C@H]2[C@@H]3C(=O)N(Cc4ccccc4)C(=O)[C@@H]3CC[C@H]12,nt,nt,nt,1%[11.5 µM],4%[11.4 µM],1%[11.5 µM]
Cc1nc(NC2CCCCC2)c2nc(-c3ccccc3)n(CCN3CCCCC3)c2n1,-8%,38%,37%,-1%,?,-2%
Nc1nc2sc3c(c2c(=O)s1)CCCC3,-10%,6%[2.29 µM],19%,-7%,0.79µM*,-1%
CN1CCN(c2ccc(NC(=O)c3cccc(OCc4ccccc4)c3)cc2)CC1,-22%,52%,7.9µM*,1%,5%,2%
COc1cccc(Nc2ncc3nc(-c4ccc(Cl)cc4)c(=O)n(C[C@H]4CCCO4)c3n2)c1,-2%,-3%,429%,?,10%,nt
O=[N+]([O-])c1ccc(Cl)c(C2Nc3cccc4cccc(c34)N2)c1,nt,13µM*,nt,nt,nt,nt
CC1(C)Cc2c(c(N3CCOCC3)nc3sc(-c4ccc(C(=O)O)o4)c(N)c23)CO1,?,nt,-12%,?,20µM*,nt
O=C(CCCN1CC=C(n2c(=O)[nH]c3ccccc32)CC1)c1ccc(F)cc1,0%[26 µM],28%,4%[25.6 µM],0%,-5%,0%
COC(=O)/C(C(C)=O)=C(/C=C/C=C/N(C)C)N(C)C,nt,-25%,nt,nt,nt,nt
COc1ccc(C)cc1NC(=O)c1ccc(N(C)S(C)(=O)=O)cc1,-2%,3%,-13%,0%,3%,0%
CC(=O)NCCN=Cc1sc2ccccc2c1O,nt,-18%,nt,-18%,-10%,-12%
S=C(c1ccc(-c2ccccc2Cl)o1)N1CCOCC1,-29%,?,16µM*,-2%,?,-3%
O=C(COC(=O)c1cc(-c2ccc(Cl)s2)nc2ccccc12)NCc1ccco1,nt,-29%,nt,nt,nt,nt
Cc1ccccc1NC(=O)CSc1nnc(-c2ccco2)c(-c2ccco2)n1,nt,0%,nt,nt,nt,nt
O=C(CSC1=NS(=O)(=O)c2ccccc21)Nc1ccccc1,-3%,13µM*,-25%,1%,-27%,-1%
CC1=NOC(=O)/C1=C\c1ccc(-c2ccc(Cl)cc2Cl)o1,nt,7.9µM*,nt,nt,nt,nt
N#Cc1c(N2CCCCC2)nc(N)c2c(N)nc3c(c12)CC(c1ccccc1)O3 (stereo not drawn),nt,-4%,nt,nt,nt,nt
Cc1nc2ncnn2c(C)c1Cc1ccccc1Cl,nt,4%,nt,nt,nt,nt
Cc1ccc(-c2noc(=O)n2CC(=O)Nc2ccc(S(=O)(=O)NC3CC3)cc2)cc1,nt,-1%,nt,nt,nt,nt
COc1ccc(N2CCN(C(=O)CN(c3ccccc3)S(C)(=O)=O)CC2)cc1,-3%,-8%,0%,6%,5%,-1%
Cc1ccc(NC(=S)NCCc2c[nH]c3ccccc23)cc1,nt,25µM*,nt,nt,nt,nt
CCCCC(c1nnnn1CCOC)N1CCN(c2cccc(OC)c2)CC1 (stereo not drawn),-20%,-4%,13µM*,-5%,?,1%
CN(C)c1ccc(Nc2nc(-c3cccnc3)cs2)cc1,-12%[11 µM],?,2.5µM*,-2%,-23%[11.4 µM],-1%
SMILES,Hsp90 Hop PPI,15-hLO-2 inh,Tau fil binding,Casp7 inh,15-hLO inh,Casp1 inh
Cc1nc(N)sc1-c1csc(Nc2ccc(Cl)cn2)n1,-27%,nt,16µM*,-5%,-15%,-3%
COc1ccccc1CC(=O)Nc1ccccc1C(=O)O,nt,7%,nt,nt,nt,nt
Nc1nn(S(=O)(=O)c2cccc3nsnc23)cc1-c1ccc(Br)cc1,?,-1%[2.29 µM],16µM*,-2%,?,-3%
Cc1cccc(C)c1NC(=O)CCCN1CC(C)OC(C)C1 (stereo not drawn),nt,2%,nt,nt,nt,nt
O=C(CSc1nnc(C2CC2)n1-c1ccccc1)Nc1ccc(N2CCOCC2)cc1,nt,-6%,nt,nt,nt,nt
Cc1ccccc1Cn1c(=N)n(CC(O)c2ccco2)c2ccccc21 (stereo not drawn),-5%,20%,16µM*,-1%,5%,0%
O=C(Nc1cccnc1)c1cnc2ccccc2n1,-3%,-1%,-7%,3%,0%,0%
O=C(c1cc2nc(-c3ccco3)cc(C(F)(F)F)n2n1)N1CCN(c2ccccn2)CC1,-9%,0%[2.29 µM],25µM*,?,-13%,?
Cc1cc(C)nc(/N=c2/ssnc2Cl)c1,-12%[11 µM],-14%,7%[11.4 µM],?,?,nt
COC(=O)c1[nH]c2cccc(Cl)c2c1NC(=O)CN(C)C1CCCCC1,-9%,13%,-4%,-3%,5%,-2%
CCOC(=O)c1c(C)nc2c(c1-c1cc(OC)ccc1OC)C(=O)c1ccccc1-2,nt,9%,nt,nt,nt,nt
CCOc1cc(N2CCOCC2)c(OCC)cc1NC(=O)COc1ncnc2ccccc12,nt,-4%,nt,nt,nt,nt
CCN(CC)c1ccc(C(=S)N2CCN(c3ccccc3)CC2)cc1,-20%,-16%,5µM*,-2%,-20%,1%
Cn1c(=O)c2ncn(CC(=O)Nc3ccc4c5c(cccc35)CC4)c2n(C)c1=O,-9%,11%[2.29 µM],13µM*,-2%,-8%,-3%
CC1=NNC(=S)NCCCN2CCN(CCCNC(=S)NN=C(C)C=NNC(=S)NCCCN3CCN(CCCNC(=S)NN=C1)CC3)CC2,4µM*,6%[11.4 µM],?,-3%[11.5 µM],14%[11.4 µM],-1%[11.5 µM]
Nc1cc(=O)[nH]c(SCc2ccc(Cl)cc2)n1,nt,-3%,nt,nt,nt,nt
COc1ccc2cc3c(N)c(C(=O)NCc4ccco4)sc3nc2c1,-2%,7%[11.4 µM],1%,-27%,-16%,nt
CN(C)c1ccc(/C=N/n2ncc3ccccc32)cc1,25µM*,1%,-26%,?,-2%,nt
CC(C)(C)N1C(=O)Cc2c1nc(N)c1c(N)nc(N3CCCCC3CO)c(C#N)c21 (stereo not drawn),?,25µM*,7.9µM*,?,20µM*,nt
CN(C)c1ccc(N/C=C/C(=O)c2ccco2)cc1,nt,25µM*,nt,nt,nt,nt
Clc1ccc(NNc2ccnc3cc(Cl)ccc23)cc1,nt,16µM*,nt,nt,nt,nt
CS(=O)(=O)N1CCC2(CC1)CN(C(=O)Nc1cccc(F)c1)C2,?,-6%,13µM*,-1%,-2%,0%
Fc1ccc(CNc2nc(-c3ccco3)cc(C(F)(F)F)n2)cc1,?,-9%,?,-13%,25µM*,-10%
O=C(Cc1ccccc1)Nc1ccc(CN2CCOCC2)cc1,0%,7%[2.29 µM],-3%,-1%,-1%,0%

# Bioassay records from PubChem BioAssay.
